Measured values from article PMC10726135, “HNF4α isoforms regulate the circadian balance between carbohydrate and lipid metabolism in the liver”.
The full ranking holds about 18,000 sequences; the median of “log2 normalized intensity” is about 0.39, and the highest 2% start at about 6.6. Shown is part of a subset that was picked to be rich in the highest values.

Biological target: T1, HNF4alpha2 (COS-7 nuclear extract) (Homo sapiens, UniProt P41235 1-474)
T1 sequence: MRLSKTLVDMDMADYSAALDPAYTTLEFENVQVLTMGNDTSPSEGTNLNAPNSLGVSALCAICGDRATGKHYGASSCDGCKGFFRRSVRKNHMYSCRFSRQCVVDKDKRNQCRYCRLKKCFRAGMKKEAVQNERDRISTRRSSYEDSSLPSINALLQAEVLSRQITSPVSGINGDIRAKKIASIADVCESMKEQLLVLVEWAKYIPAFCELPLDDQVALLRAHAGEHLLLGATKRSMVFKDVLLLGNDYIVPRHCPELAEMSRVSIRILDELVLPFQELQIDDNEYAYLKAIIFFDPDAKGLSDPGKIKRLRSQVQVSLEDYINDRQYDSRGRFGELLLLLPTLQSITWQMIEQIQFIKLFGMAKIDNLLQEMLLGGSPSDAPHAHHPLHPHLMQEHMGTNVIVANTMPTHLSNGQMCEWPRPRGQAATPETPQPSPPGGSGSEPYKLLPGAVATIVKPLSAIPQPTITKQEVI
Experiment: protein-binding microarray; COS-7 nuclear extract on double-stranded Agilent 4x180k PBM; binding buffer, salt, pH and temperature not given in the material; high values mean tight binding
Conditions: chain copies: 2; label: 3' end of strand 1 on the slide; dsDNA, one strand shown
Summary of the method: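 Nuclear extracts of COS-7 cells transiently transfected with a human HNF4α isoform were applied to a custom Agilent SurePrint G3 4x180k array bearing ~44,000 double-stranded ~60-nt test sequences, each in quadruplicate. The bound protein was imaged on an Agilent G2565CA scanner at 2-µm resolution. Binding signal is the normalized, background-corrected gProcessedSignal from Agilent software.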

Row | Sequence | binding signal [log2 normalized intensity]
1 | GAGAGAATGACCCTTGCTTGACCCATTATGGCCTAGGGAGATTAGAGTATCGGTCGA | 2.36
2 | TTGTATGTCCAAGGGTCACTCGACATTCATGCCTAGGGAGATTAGAGTATCGGTCGA | 3.02
3 | ATCTACCCTTGACAATTCCTATTCATTCCCGCCTAGGGAGATTAGAGTATCGGTCGA | -0.0843
4 | TAATCAGAGCAGGAATTCTGATCTTTGACCGCCTAGGGAGATTAGAGTATCGGTCGA | 7.18
5 | GAGAGTTCCCTTGGAATGCCAGATGACCTTGCCTAGGGAGATTAGAGTATCGGTCGA | 4.14
6 | GGGTGGTGGTTACCGGCAGAGGCTGCAGAGGCCTAGGGAGATTAGAGTATCGGTCGA | 0.249
7 | TAGACTTTGGACCTGGCCTGCGGGGTCAGGGCCTAGGGAGATTAGAGTATCGGTCGA | 5.39
8 | AACTGTACTTTGGACTGGGGACCTGGTCTGGCCTAGGGAGATTAGAGTATCGGTCGA | 4.13
9 | AGGGTGTTGTGGAATGTGCTTGGACCTGCTGCCTAGGGAGATTAGAGTATCGGTCGA | 1.99
10 | AACTTTGTTTGAGTTCCAAAGTCCATGTTCGCCTAGGGAGATTAGAGTATCGGTCGA | 6.61
11 | CACTGAGATAAAAATGGCCAAAGGTTGCCAGCCTAGGGAGATTAGAGTATCGGTCGA | 2.09
12 | CAAAGTTCAAGGTCCAGCCTACCCACCCACGCCTAGGGAGATTAGAGTATCGGTCGA | 4.66
13 | TCAGTCTGGTTGAGGCAAGCAAAAGCCAAGGCCTAGGGAGATTAGAGTATCGGTCGA | -0.985
14 | AGGGGTTACTAGTGAGTTGGACTTTGGACCGCCTAGGGAGATTAGAGTATCGGTCGA | 11.6
15 | CTGGCTTTCATTCCACTGACTTGCAACCTTGCCTAGGGAGATTAGAGTATCGGTCGA | 0.803
16 | ACCTTTAGCACCGTAAGAGAGTATTTCCCAGCCTAGGGAGATTAGAGTATCGGTCGA | 1.13
17 | CAATAAGCAATACATTGAACTTTGAACACCGCCTAGGGAGATTAGAGTATCGGTCGA | 6.91
18 | TCTGGTGCCAAGGAGCCTCTGCAACCTTTGGCCTAGGGAGATTAGAGTATCGGTCGA | 2.46
19 | CTCTCAACTCAGTGAGGGCTATTGACAAAGGCCTAGGGAGATTAGAGTATCGGTCGA | -0.637
20 | CTCTTTTCTTTGTACCGTATTTCAGACCACGCCTAGGGAGATTAGAGTATCGGTCGA | 2.19
21 | CCTGATGACAACTGAATGTGACCTTTTGGAGCCTAGGGAGATTAGAGTATCGGTCGA | 5.25
22 | GAGACAGCTCCACAGCTGGACTTTGGCTGCGCCTAGGGAGATTAGAGTATCGGTCGA | 5.41
23 | TCAGGAGCCCCACAGAGCAAAGGTCATGCAGCCTAGGGAGATTAGAGTATCGGTCGA | 5.38
24 | GTGAGGGAGGAGACTTTGACCTCTGCTAGGGCCTAGGGAGATTAGAGTATCGGTCGA | 5.43
25 | CCCACAGAGGGGGTTTGTTTTTTGCCCTTTGCCTAGGGAGATTAGAGTATCGGTCGA | 4.6
26 | CTTTGAGAAAGCAAAGTCCCTGGGGACAGGGCCTAGGGAGATTAGAGTATCGGTCGA | -0.0595
27 | GAAGGAGAGAGAGGGAGAGTGGCCTTTGGAGCCTAGGGAGATTAGAGTATCGGTCGA | 2.89

Row | Sequence | binding signal [log2 normalized intensity]
28 | CGGTGAGGGATTGTTTAGGTACAAAGTCCAGCCTAGGGAGATTAGAGTATCGGTCGA | 8.35
29 | CCTTTGGTGCCTCTTTTTTCTTGTTGACTTGCCTAGGGAGATTAGAGTATCGGTCGA | 2.44
30 | CAGCAACACTCTACTACTTGACCTTTGAAAGCCTAGGGAGATTAGAGTATCGGTCGA | 6.06
31 | TATACCTGTACACTTACAAGTGTACAAAGGGCCTAGGGAGATTAGAGTATCGGTCGA | 2.65
32 | TTGATATTTATCAAGATGAACTTTGACCCAGCCTAGGGAGATTAGAGTATCGGTCGA | 10.8
33 | CGCTCTGAGTGACCTTTCACCCGCGCCCAGGCCTAGGGAGATTAGAGTATCGGTCGA | 5.48
34 | CTCTTTAGGCTGGACTCTGACCCATTCCTTGCCTAGGGAGATTAGAGTATCGGTCGA | 5.23
35 | GGAATGTTGCTGTGCTGCCCTCTTGTGGCCGCCTAGGGAGATTAGAGTATCGGTCGA | 1.66
36 | AGAGTGAGCAGCACTTTTGGAGTTTGACCTGCCTAGGGAGATTAGAGTATCGGTCGA | 7.73
37 | GTTAAAGTTGCCTGATGACAACTGAATGTGGCCTAGGGAGATTAGAGTATCGGTCGA | 0.26
38 | TTTCTCCTCTCTGGGCTTCCATTGTGATTCGCCTAGGGAGATTAGAGTATCGGTCGA | 1.02
39 | CTTTGTGGCAGGAGGAGCTGTTTGACATCCGCCTAGGGAGATTAGAGTATCGGTCGA | 0.0869
40 | CTGGTTCTGCAAGGCAACTGACCTTTGGATGCCTAGGGAGATTAGAGTATCGGTCGA | 8.08
41 | GTCTCTCAGGCACAGCTCGACCTTTGACCTGCCTAGGGAGATTAGAGTATCGGTCGA | 10.1
42 | TCCCCACCCCCAACTTCCCCAACCCTTGCAGCCTAGGGAGATTAGAGTATCGGTCGA | 6.3
43 | ACATGAGCTAGTGCTAAAGGTCATATCCAAGCCTAGGGAGATTAGAGTATCGGTCGA | 4.2
44 | CAAAGGTCATAATTTGATCCAGTGTGCAAAGCCTAGGGAGATTAGAGTATCGGTCGA | 3.35
45 | GTGTGACCTTTGCCTTCTTGACATCTCTCTGCCTAGGGAGATTAGAGTATCGGTCGA | 4.43
46 | CTCATTCTTGGAATGCATTGCAAGTCGTATGCCTAGGGAGATTAGAGTATCGGTCGA | 1.17
47 | AGCCCCACAGAGCAAAGGTCATGCATAGAAGCCTAGGGAGATTAGAGTATCGGTCGA | 4.52
48 | CACCTGTGTCAACATGGACTTTGTTGTTTGGCCTAGGGAGATTAGAGTATCGGTCGA | 4.33
49 | ATTCATTCCCTAAGATTCTGGTCAAAGGTCGCCTAGGGAGATTAGAGTATCGGTCGA | 7.3
50 | GACCATGTGATGTGAAGAGTGTGGACTTTCGCCTAGGGAGATTAGAGTATCGGTCGA | 4.26
51 | CCTCTCTCTCTCTCTCTCACACACACACACGCCTAGGGAGATTAGAGTATCGGTCGA | 2.09
52 | ATTTGACCCTTGGCCAGGTGCAGTGGCTCAGCCTAGGGAGATTAGAGTATCGGTCGA | 2.99
53 | GACATCTGGAAATGTTTGTAGGGACTTTGAGCCTAGGGAGATTAGAGTATCGGTCGA | 4.28
54 | AGAAGCTTGGTATGTCTGATGAATAGAAAGGCCTAGGGAGATTAGAGTATCGGTCGA | 0.62
